Structures can show the parent of a compound that is named as a salt. ± gives the standard deviation of the averaged measurements.

The values below come from the supplement of paper PMC9262897, “Low-cost anti-mycobacterial drug discovery using engineered E. coli” (Nature Communications, 2022).

This assay has as its system E. coli TESEC Alr+ wild-type control. Description: growth (OD600 after 10 h); higher = more growth (less inhibition). The conditions noted are these: compound 0.1 mM; raw OD600 reference: median of DMSO wells 0.49, cell-free background 0.052. The protocol:
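TESEC Mtb Alr E. coli (ΔaraC ΔtolC ΔentC Δalr ΔdadX, arabinose-inducible Mtb Alr) or the Alr+ wild-type control strain, grown in defined M9-fructose medium without D-alanine in 96-well plates with Prestwick library compounds at 0.1 mM and 1% DMSO. Low Alr induction is 0.1 µM arabinose and high induction is 10 mM arabinose.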
As for `Cc1ccc(-c2cc(C(F)(F)F)nn2-c2ccc(S(N)(=O)=O)cc2)cc1` [Celecoxib], the growth worked out at 0.425 ± 0.11.

Molecule `CC(C)C(=O)Nc1ccc([N+](=O)[O-])c(C(F)(F)F)c1` [Flutamide] came in with a growth of 0.506 ± 0.0074.

`CC(c1cc2ccccc2s1)N(O)C(N)=O` (stereo not given) [Zileuton] came in with a growth of 0.457 ± 0.011.

Take `Cc1onc(-c2c(F)cccc2Cl)c1C(=O)N[C@@H]1C(=O)N2[C@@H]1SC(C)(C)[C@@H]2C(=O)O` [Flucloxacillin sodium]: the growth was determined as 0.496 ± 0.053.

As to `CC1=C(CC(=O)O)c2cc(F)ccc2/C1=C\c1ccc([S+](C)[O-])cc1` (stereo not given) [Sulindac], the growth is 0.364 ± 0.036.

For `CN[C@@H]1[C@@H](O[C@H]2O[C@H](CO)[C@@H](N)[C@H](O)[C@H]2O)OC2C[C@@H](N)[C@@H](O[C@H]3[C@H](O)[C@@H](O)[C@H](N)C[C@@H]3N)OC2[C@@H]1O` (stereo not given in full) [Apramycin], the growth came out at 0.0798 ± 0.0039.

In turn, `CC(C(=O)O)c1ccc(-c2ccccc2)c(F)c1` (stereo not given) [Flurbiprofen] registered a growth of 0.486 ± 0.025.

`CCOc1ccc(NC(C)=O)cc1` [Phenacetin] had a growth of 0.506 ± 0.071.

Turning to `COc1cccc2c1C(=O)c1c(O)c3c(c(O)c1C2=O)C[C@@](O)(C(=O)CO)C[C@@H]3O[C@H]1C[C@H](N)[C@@H](O)[C@H](C)O1` [Epirubicin hydrochloride], the growth was 0.0592 ± 0.0032.

Turning to `Cc1oncc1C(=O)Nc1ccc(C(F)(F)F)cc1` [Leflunomide], the growth worked out at 0.3131 ± 0.0014.

Molecule `CN1CCN(C(c2ccccc2)c2ccc(Cl)cc2)CC1` (stereo not given) [Chlorcyclizine hydrochloride] yielded a growth of 0.4416 ± 0.0038.

The molecule `COc1ccc2cc([C@H](C)C(=O)O)ccc2c1` [Naproxen] showed a growth of 0.5599 ± 0.0025.

In the case of `CC/C(=C(\c1ccccc1)c1ccc(OCCN(C)C)cc1)c1ccccc1` [Tamoxifen citrate], the growth was 0.0552 ± 0.015.

`Cc1ncc(CO)c(CO)c1O` [Pyridoxine hydrochloride] had a growth of 0.544 ± 0.025.

As to `CNCCCC12CCC(c3ccccc31)c1ccccc12` [Maprotiline hydrochloride], the growth came to 0.589 ± 0.072.

`CNC(=O)c1c(I)c(C(=O)NCC(=O)Nc2c(I)c(C(=O)O)c(I)c(C(=O)NCCO)c2I)c(I)c(N(C)C(C)=O)c1I` [Ioxaglic acid] came in with a growth of 0.606 ± 0.023.

Take `C=C1c2c(Cl)ccc(O)c2C(O)=C2C(=O)[C@]3(O)C(O)=C(C(N)=O)C(=O)[C@@H](N(C)C)[C@@H]3[C@@H](O)[C@H]12.O=C(O)c1cc(S(=O)(=O)O)ccc1O` [Meclocycline sulfosalicylate]: the growth was 0.05223 ± 0.00012.

In turn, `CCCCOc1cc(C(=O)OCCN(CC)CC)ccc1N` [Benoxinate hydrochloride] had a growth of 0.476 ± 0.024.

On to `CC(C)(C)NC[C@H](O)COc1ccccc1C1CCCC1` [Penbutolol sulfate], for which the growth was determined as 0.429 ± 0.019.

Regarding `C[C@@H](c1ncncc1F)[C@](O)(Cn1cncn1)c1ccc(F)cc1F` [Voriconazole], the growth was found to be 0.557 ± 0.1.

For `CN(C)[C@@H]1C(=O)C(C(N)=O)=C(O)[C@@]2(O)C(=O)C3=C(O)c4c(O)ccc(Cl)c4[C@@H](O)[C@H]3C[C@@H]12` [Demeclocycline hydrochloride], the growth was 0.05087 ± 0.00038.

Turning to `CN(C)[C@@H]1C(=O)C(C(=O)NCNCCCC[C@H](N)C(=O)O)=C(O)[C@@]2(O)C(=O)C3=C(O)c4c(O)cccc4[C@@](C)(O)[C@H]3C[C@@H]12` [Lymecycline], the growth came out at 0.329 ± 0.017.

The molecule `COc1cc(C(=O)OCCCN2CCCN(CCCOC(=O)c3cc(OC)c(OC)c(OC)c3)CC2)cc(OC)c1OC` [Dilazep dihydrochloride] showed a growth of 0.416 ± 0.034.

Regarding `CCn1cc(C(=O)O)c(=O)c2ccc(C)nc21` [Nalidixic acid sodium salt], the growth is 0.0678 ± 0.0015.

As for `CCCOc1ccccc1-c1nc2[nH]nnc2c(=O)[nH]1` [Zaprinast], the growth was found to be 0.507 ± 0.057.

As for `Clc1ccccc1C(c1ccccc1)(c1ccccc1)n1ccnc1` [Clotrimazole], the growth is 0.0507 ± 0.0011.

In turn, `Cc1c(-c2ccccc2)oc2c(C(=O)OCCN3CCCCC3)cccc2c1=O` [Flavoxate hydrochloride] had a growth of 0.414 ± 0.023.

For the molecule `CC[N+](CC)(CC)CCOc1cccc(OCC[N+](CC)(CC)CC)c1OCC[N+](CC)(CC)CC` [Gallamine triethiodide], the growth is 0.475 ± 0.062.

Turning to `Nc1nc(O)c2ncn(CCC(CO)CO)c2n1` [Penciclovir], the growth turned out to be 0.455 ± 0.03.

`N=C(N)NCc1cccc(I)c1` [Iobenguane sulfate] returned a growth of 0.488 ± 0.019.

`CC(C)(C(=O)O)c1ccc(C(O)CCCN2CCC(C(O)(c3ccccc3)c3ccccc3)CC2)cc1` (stereo not given) [Fexofenadine HCl]: the growth turned out to be 0.567 ± 0.054.

Consider `Clc1ccc(CCC(Cn2ccnc2)Sc2c(Cl)cccc2Cl)cc1` (stereo not given) [Butoconazole nitrate], for which the growth was 0.0876 ± 0.003.

For the molecule `CCC(Cc1c(I)cc(I)c(N)c1I)C(=O)O` (stereo not given) [Iopanoic acid], the growth is 0.263 ± 0.0034.

Consider `Clc1ccc(CO/N=C(\Cn2ccnc2)c2ccc(Cl)cc2Cl)c(Cl)c1` [Oxiconazole Nitrate], for which the growth came out at 0.0828 ± 0.0028.

As for `O=C(NCCO[N+](=O)[O-])c1cccnc1` [Nicorandil], the growth was determined as 0.481 ± 0.072.

For `Nc1nc2[nH]cc(CCc3ccc(C(=O)N[C@@H](CCC(=O)O)C(=O)O)cc3)c2c(=O)[nH]1` [Pemetrexed disodium], the growth is 0.56 ± 0.081.

The molecule `CC1=C(C(=O)O)N2C(=O)[C@@H](NC(=O)[C@H](N)c3ccc(O)cc3)[C@H]2SC1` [Cefadroxil] had a growth of 0.606 ± 0.045.

In turn, `CC(C)(C)NCC(O)c1ccc(O)c(CO)c1` (stereo not given) [Salbutamol] displayed a growth of 0.528 ± 0.092.

In the case of `Oc1c(I)cc(Cl)c2cccnc12` [Clioquinol], the growth was 0.0685 ± 0.0091.

Consider `NNCCc1ccccc1` [Phenelzine sulfate], for which the growth turned out to be 0.399 ± 0.017.
